The source made the active and inactive calls.
Tests used:
[1] = test system: Plasmodium falciparum Sir2 (PF13_0152, Sir2A); test: pfSir2 binders on small-molecule microarrays, primary screen, biochemical, small-molecule microarray, 635 nm fluorescence (AID 1098); conditions: small-molecule microarray binding, fluorescence 635 nm; higher = more signal;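 note: score merges spot fluorescence intensity with its signal-to-noise ratio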
[2] = small-molecule microarray binders of probe aDKK1, primary screen, biochemical, biotinylated probe, 635/667 nm fluorescence (AID 1099); conditions: higher = more signal;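 note: score merges 667nm spot fluorescence with signal to noise across triplicate slides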
[3] = small-molecule microarray binders of probe aCHRDL2, primary screen, biochemical, biotinylated probe, 635/667 nm fluorescence (AID 1100); conditions: higher = more signal
[4] = splicing luciferase reporter signal modulators, primary screen, spliceosome inhibition project, cell-based, HEK293, splice +/- reporter (AID 1101); conditions: luminescence, 24 h, higher = more signal, called active from +8 up or from −8 down;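 note: HEK293 cells carrying a splicing-competent luciferase reporter gene; test concentration not given here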
[5] = target: Fibroblast growth factor 10 (Homo sapiens) (UniProt O15520); test: FGF10 binders on small-molecule microarrays, primary screen, biochemical, small-molecule microarray, 635 nm fluorescence (AID 1102); conditions: FGF10 binding, fluorescence 635 nm, higher = more signal
Chain of Fibroblast growth factor 10 (Homo sapiens) (O15520 whole entry, looked up): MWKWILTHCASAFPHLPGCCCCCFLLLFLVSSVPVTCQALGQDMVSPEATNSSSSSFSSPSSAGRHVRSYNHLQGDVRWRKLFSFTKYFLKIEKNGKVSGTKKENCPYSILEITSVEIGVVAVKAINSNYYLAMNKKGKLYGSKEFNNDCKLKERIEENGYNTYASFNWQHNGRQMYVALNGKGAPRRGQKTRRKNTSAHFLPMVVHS

[6] = test system: glycogen synthase kinase-3 (GSK3A per assay name; protocol says GSK3B); test: GSK3 binders on small-molecule microarrays, primary screen, biochemical, small-molecule microarray, 635 nm fluorescence, GSK3A (AID 1103); conditions: small-molecule microarray binding, fluorescence 635 nm; higher = more signal; note: the record names both GSK3A and GSK3B
[7] = target: Epidermal growth factor receptor (Homo sapiens) (UniProt P00533); test: EGFR binders on small-molecule microarrays, primary screen, biochemical, small-molecule microarray, 635 nm fluorescence (AID 1104); conditions: EGFR binding, higher = more signal;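 note: score merges 667 nm emission intensity with spot signal to noise over triplicate slides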
Chain of Epidermal growth factor receptor (Homo sapiens) (P00533 whole entry, looked up): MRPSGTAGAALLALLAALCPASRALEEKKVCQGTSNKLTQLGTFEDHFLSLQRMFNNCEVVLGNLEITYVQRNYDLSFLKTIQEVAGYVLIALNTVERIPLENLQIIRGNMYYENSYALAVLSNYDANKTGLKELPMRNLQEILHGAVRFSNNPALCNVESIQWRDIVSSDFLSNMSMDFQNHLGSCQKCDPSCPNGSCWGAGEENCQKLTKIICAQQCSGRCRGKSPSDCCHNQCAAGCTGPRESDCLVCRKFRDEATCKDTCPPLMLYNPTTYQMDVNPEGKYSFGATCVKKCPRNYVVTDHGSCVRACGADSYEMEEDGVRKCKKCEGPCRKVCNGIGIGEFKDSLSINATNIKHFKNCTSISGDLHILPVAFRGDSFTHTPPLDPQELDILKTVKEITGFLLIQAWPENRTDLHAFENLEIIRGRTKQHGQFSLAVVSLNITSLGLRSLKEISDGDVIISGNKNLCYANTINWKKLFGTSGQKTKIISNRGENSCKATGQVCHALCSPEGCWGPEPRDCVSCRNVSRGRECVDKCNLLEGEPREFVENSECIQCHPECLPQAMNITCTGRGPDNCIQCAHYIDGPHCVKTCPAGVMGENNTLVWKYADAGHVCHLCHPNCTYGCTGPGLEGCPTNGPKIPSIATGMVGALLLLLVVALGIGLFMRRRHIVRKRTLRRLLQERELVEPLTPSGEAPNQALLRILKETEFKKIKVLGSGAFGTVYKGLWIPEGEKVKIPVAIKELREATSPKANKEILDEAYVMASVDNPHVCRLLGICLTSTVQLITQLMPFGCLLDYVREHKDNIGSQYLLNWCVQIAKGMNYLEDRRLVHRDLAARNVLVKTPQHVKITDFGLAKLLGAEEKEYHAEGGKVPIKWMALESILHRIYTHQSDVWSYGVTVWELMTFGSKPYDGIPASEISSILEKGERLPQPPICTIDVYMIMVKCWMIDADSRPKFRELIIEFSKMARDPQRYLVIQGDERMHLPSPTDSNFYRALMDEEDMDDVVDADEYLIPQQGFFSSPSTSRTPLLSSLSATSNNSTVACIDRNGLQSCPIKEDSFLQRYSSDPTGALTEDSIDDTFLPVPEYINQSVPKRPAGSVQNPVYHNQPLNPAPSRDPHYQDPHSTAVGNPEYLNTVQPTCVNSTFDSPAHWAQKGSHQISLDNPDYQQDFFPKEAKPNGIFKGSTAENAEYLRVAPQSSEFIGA

[8] = target: Follistatin-related protein 3 (Homo sapiens) (UniProt O95633); test: FSTL3 binders on small-molecule microarrays, primary screen, biochemical, small-molecule microarray, 635 nm fluorescence (AID 1105); conditions: FSTL3 binding, higher = more signal;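 note: score merges emission near 667 nm and signal to noise per printed spot across three slides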
Chain of Follistatin-related protein 3 (Homo sapiens) (O95633 whole entry, looked up): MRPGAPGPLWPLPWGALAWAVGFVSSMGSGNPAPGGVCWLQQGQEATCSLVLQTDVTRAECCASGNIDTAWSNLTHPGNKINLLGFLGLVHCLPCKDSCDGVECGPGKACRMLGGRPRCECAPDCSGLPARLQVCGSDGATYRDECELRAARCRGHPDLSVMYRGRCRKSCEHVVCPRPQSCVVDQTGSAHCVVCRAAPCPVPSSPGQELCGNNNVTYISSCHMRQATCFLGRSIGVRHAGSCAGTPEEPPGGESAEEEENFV

[9] = target: Dickkopf-related protein 1 (Homo sapiens) (UniProt O94907); test: DKK1 binders on small-molecule microarrays, primary screen, biochemical, small-molecule microarray, 635 nm fluorescence scan (AID 1106); conditions: DKK1 binding, higher = more signal;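 note: score merges emission near 667 nm with signal to noise over three replicate slides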
Chain of Dickkopf-related protein 1 (Homo sapiens) (O94907 whole entry, looked up): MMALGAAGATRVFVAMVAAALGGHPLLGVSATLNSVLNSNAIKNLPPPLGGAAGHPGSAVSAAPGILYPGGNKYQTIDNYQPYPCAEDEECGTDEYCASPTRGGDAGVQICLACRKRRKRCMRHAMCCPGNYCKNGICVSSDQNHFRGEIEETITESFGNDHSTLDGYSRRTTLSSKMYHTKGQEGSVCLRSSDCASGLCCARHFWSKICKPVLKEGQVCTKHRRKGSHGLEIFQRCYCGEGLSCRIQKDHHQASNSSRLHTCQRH

[10] = test system: Inhibin beta A chain (activin A); test: INHBA (activin A) binders on microarrays, primary screen, biochemical, small-molecule microarray, 635 nm fluorescence scan (AID 1107); conditions: small-molecule microarray binding, higher = more signal;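 note: mouse activin A protein probed at 4.33 µg/mL on printed slides; score merges bound-protein fluorescence near 667 nm with spot signal-to-noise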
[11] = test system: Human papillomavirus type 1a protein E7 (residues 44-93); test: HPV1a E7 fragment binders on microarrays, primary screen, biochemical, small-molecule microarray, residues 44-93, 635 nm fluorescence (AID 1108); conditions: small-molecule microarray binding, fluorescence 635 nm; higher = more signal;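 note: E7 fragment applied at 1 µg/mL in TBST for 1 h at 4 C; score combines spot fluorescence with its signal to noise ratio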
[12] = modulators of HCV replicon luciferase signal, primary screen, HCV replication inhibitor project, Huh7 cells, luciferase reporter (AID 1109); conditions: 48 h, higher = more signal;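 note: huh7 hepatoma cells harbouring a luciferase neomycin HCV replicon reporter; luciferase luminescence as measure of HCV replicon replication; test concentration not given here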
[13] = target: Left-right determination factor 2 (Homo sapiens) (UniProt O00292); test: LEFTY2 binders on small-molecule microarrays, primary screen, biochemical, small-molecule microarray, 635 nm fluorescence scan (AID 1110); conditions: LEFTY2 binding, higher = more signal
Chain of Left-right determination factor 2 (Homo sapiens) (O00292 whole entry, looked up): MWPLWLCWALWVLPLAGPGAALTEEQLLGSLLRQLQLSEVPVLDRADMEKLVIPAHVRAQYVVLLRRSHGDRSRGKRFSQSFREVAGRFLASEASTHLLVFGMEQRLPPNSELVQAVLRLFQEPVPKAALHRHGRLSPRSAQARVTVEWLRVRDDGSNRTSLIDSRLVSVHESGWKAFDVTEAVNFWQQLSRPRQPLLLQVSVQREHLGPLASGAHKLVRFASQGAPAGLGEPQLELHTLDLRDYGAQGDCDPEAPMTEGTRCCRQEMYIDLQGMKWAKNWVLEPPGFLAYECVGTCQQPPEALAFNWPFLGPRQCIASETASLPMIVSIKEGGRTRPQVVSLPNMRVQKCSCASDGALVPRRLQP

[14] = target: Calmodulin-1 (Homo sapiens) (UniProt P0DP23); test: CALM1 binders on microarrays, EGTA buffer, profiling panel, biochemical, small-molecule microarray, Cy5-labelled CALM1 (AID 1111); conditions: Cy5-CALM1 binding fluorescence, higher = more signal;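 note: labelled calmodulin applied in Tris saline Tween buffer holding calcium plus EGTA and DTT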
[15] = target: Calmodulin-1 (Homo sapiens) (UniProt P0DP23); test: calcium-bound CALM1 binders on microarrays, profiling panel, artefact control for SMM control-protein annotation, biochemical, small-molecule microarray, Cy5-labelled CALM1, plus calcium (AID 1112); conditions: Cy5-CALM1 binding fluorescence, higher = more signal;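 note: score merges spot fluorescence with signal to noise from triplicate slides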
[16] = small-molecule microarray binders of probe aWnt5a, primary screen, biochemical, biotinylated probe, 635/667 nm fluorescence (AID 1113); conditions: higher = more signal;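 note: score merges 667 nm fluorescence intensity with signal-to-noise per printed feature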
[17] = small-molecule microarray binders of probe aShh, primary screen, biochemical, biotinylated probe, 635/667 nm fluorescence (AID 1114); conditions: higher = more signal;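 note: probe is biotin-labelled aShh protein from a stem cell growth factor screen; measures binding of labelled protein to compounds printed on the slide; score merges feature fluorescence at 667 nm with signal-to-noise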
[18] = small-molecule microarray binders of probe aNog, primary screen, biochemical, biotinylated probe, 635/667 nm fluorescence (AID 1115); conditions: higher = more signal;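 note: probe is biotinylated aNog protein used at 0.15 µg/mL for 1 h at 4 C; z-score combines 667 nm fluorescence of each spot with its signal to noise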
[19] = target: Torsin-1A-interacting protein 1 (Homo sapiens) (UniProt Q5JTV8); test: LAP1 binders from COS7 cell lysate, primary screen, small-molecule microarray, 635/667 nm fluorescence (AID 1116); conditions: COS7-hLAP1 lysate binding, 635 nm fluorescence, higher = more signal
Chain of Torsin-1A-interacting protein 1 (Homo sapiens) (Q5JTV8 whole entry, looked up): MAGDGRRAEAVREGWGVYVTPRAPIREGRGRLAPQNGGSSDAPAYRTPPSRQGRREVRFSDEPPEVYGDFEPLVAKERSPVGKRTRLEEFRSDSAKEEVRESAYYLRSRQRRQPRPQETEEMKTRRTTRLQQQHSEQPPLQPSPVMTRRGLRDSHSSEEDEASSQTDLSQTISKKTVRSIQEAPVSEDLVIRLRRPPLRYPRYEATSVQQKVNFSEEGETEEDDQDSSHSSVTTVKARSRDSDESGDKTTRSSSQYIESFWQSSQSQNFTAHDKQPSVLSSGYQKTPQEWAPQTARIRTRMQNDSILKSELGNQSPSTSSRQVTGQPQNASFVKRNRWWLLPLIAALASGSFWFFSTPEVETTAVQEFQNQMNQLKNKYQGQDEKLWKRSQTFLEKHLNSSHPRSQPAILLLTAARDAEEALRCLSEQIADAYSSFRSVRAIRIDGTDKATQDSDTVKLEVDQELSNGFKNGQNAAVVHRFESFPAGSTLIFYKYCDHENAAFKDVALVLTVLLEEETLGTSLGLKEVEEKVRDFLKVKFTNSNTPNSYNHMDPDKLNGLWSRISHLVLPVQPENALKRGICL

[20] = target: Alpha-bungarotoxin (Bungarus multicinctus) (UniProt P60615); test: alpha-bungarotoxin binders on microarray, profiling panel, artefact control for SMM control protein annotation, biochemical, small-molecule microarray, Alexa647 label, 635/667 nm fluorescence (AID 1117); conditions: alpha-BTX-A647 binding fluorescence, higher = more signal
Chain of Alpha-bungarotoxin (Bungarus multicinctus) (P60615 whole entry, looked up): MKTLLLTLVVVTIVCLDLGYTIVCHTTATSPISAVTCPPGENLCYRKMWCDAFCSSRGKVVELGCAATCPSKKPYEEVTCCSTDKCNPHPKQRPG

| Structure (SMILES) | composite z-score [1] | composite z-score [2] | composite z-score [3] | z-score [4] | composite z-score [5] | composite z-score [6] | composite z-score [7] | composite z-score [8] | composite z-score [9] | composite z-score [10] | composite z-score [11] | z-score [12] | composite z-score [13] | composite z-score [14] | composite z-score [15] | composite z-score [16] | composite z-score [17] | composite z-score [18] | composite z-score [19] | composite z-score [20] |
| --- | --- | --- | --- | --- | --- | --- | --- | --- | --- | --- | --- | --- | --- | --- | --- | --- | --- | --- | --- | --- |
| [N-]=[N+]=Nc1ccccc1C[C@]1(C(=O)N2CCOCC2)N=C(c2ccc(OCCCO)cc2)O[C@H]1c1ccccc1 | 1.11 | 1.45 | 1.03 | -0.963 (inactive) | 1.16 | 1.29 | 0.307 | 1.01 | 1.93 | 0.52 | 1.04 | -1.81 | 0.444 | 1.17 | 0.173 | 0.104 | -0.153 | 0.347 | 1.18 | 1.31 |
| [N-]=[N+]=NCc1ccccc1[C@@H]1OC(c2ccc(OCCCO)cc2)=N[C@]1(CCS(=O)(=O)c1ccccc1)C(=O)NCC(O)CO (stereo not given in full) | 1.46 | 0.76 | 1.03 | -1.33 (inactive) | 1.22 | -0.323 | -0.0077 | 0.6 | -0.227 | 0.736 | 0.711 | -1.2 | -0.275 | 2.14 | 0.701 | 0.0799 | 0.0062 | 0.975 | 4.4 | 2.17 |
| CC(CO)N1C(=O)[C@@H]2[C@H]3C(=O)OCC=C[C@H]3OC23C=CCN(Cc2ccccc2)C(=O)[C@@H]13 (stereo not given in full) | 0.978 | -0.321 | 0.247 | -1.11 (inactive) | -0.49 | -1.23 | -1.18 | -0.578 | -0.567 | 0.056 | -1.13 | -0.254 | -0.509 | -0.216 | -0.324 | 0.206 | -0.211 | -0.273 | -0.5 | -0.221 |
| O=C1O[C@H](c2ccccc2)[C@H](c2ccccc2)N2[C@H]1[C@@H](C(=O)Nc1nc3ccccc3s1)[C@]1(C(=O)Nc3ccccc31)[C@H]2c1ccc(OCCO)cc1 | 1.35 | 0.07 | 0.341 | -0.472 (inactive) | 0.841 | 1.31 | 0.836 | 1.36 | 1.31 | 0.715 | 1.36 | -2.64 | 0.807 | 0.504 | -0.302 | -0.16 | 0.0899 | -0.411 | 0.442 | 1.02 |
| COCCOC(=O)N1C(=O)[C@@]2(c3cc(C#CCNC(N)=O)ccc31)[C@H](C(=O)N1CCc3cc(OC)c(OC)cc3C1)[C@H]1C(=O)O[C@H](c3ccccc3)[C@H](c3ccccc3)N1[C@@H]2c1ccccc1OCCO | 1.26 | 0.073 | 0.315 | 0.0466 (inactive) | 1.41 | 1.14 | 0.873 | 1.14 | 0.246 | 0.586 | 0.843 | -1.03 | 0.76 | 1.29 | 0.582 | -0.0786 | -0.305 | 0.39 | 1.03 | 1.85 |
